Source: PubChem BioAssay (EPA / NIEHS)
Records with an inconclusive call do not appear. Calls of active or inactive are those of the source. How the source made its calls, unless noted: active means hit-call score of the fitted dose curve at least 0.9, where 1 is the maximum; inactive means score below 0.9.

Key:
[1] = read-out: E-selectin (Homo sapiens) (UniProt P16581); experiment: BSK_3C_Eselectin: BioMAP Diversity Plus: 3C Assay for Eselectin Biomarker Activity (AID 2283015); conditions: primary human endothelial cells (HUVEC); actives raise or lower the signal
Method in brief: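 Human vascular endothelium from umbilical vein is exposed to test chemicals for 24 h. E-selectin levels are read by ELISA and compared with DMSO controls.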

[2] = read-out: Interleukin-1 alpha (IL1a), IL1A (gene 3552); experiment: BSK_BE3C_IL1a: BioMAP Diversity Plus: BE3C Assay for Interleukin-1 alpha (IL1a) Biomarker Activity (AID 2283016); conditions: primary human bronchial epithelial cells; actives raise or lower the signal
Method in brief: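 ELISA read-out of IL-1a from human lung bronchial epithelial primary cells, 24 h post-dose. Gain or loss of signal fitted relative to DMSO negative control.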

[3] = read-out: Monocyte Chemoattractant Protein-1 (MCP1), CCL2 (gene 6347); experiment: BSK_3C_MCP1: BioMAP Diversity Plus: 3C Assay for Monocyte Chemoattractant Protein-1 (MCP1) Biomarker Activity (AID 2283017); conditions: primary human endothelial cells (HUVEC); actives raise or lower the signal
Method in brief: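 Endothelial cells from human umbilical vein are dosed with chemical, cultured 24 h, then assayed for MCP-1 by ELISA; both increases and decreases are modelled against DMSO controls.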

[4] = read-out: Monocyte Chemoattractant Protein-1 (MCP1), CCL2 (gene 6347); experiment: BSK_4H_MCP1: BioMAP Diversity Plus: 4H Assay for Monocyte Chemoattractant Protein-1 (MCP1) Biomarker Activity (AID 2283018); conditions: primary human endothelial cells (HUVEC); actives raise or lower the signal
Method in brief: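 HUVEC primary cells, 24 h post-dose, MCP-1 by ELISA. Gain or loss of signal fitted bidirectionally vs DMSO baseline. Cytotoxicity: SRB stain (0.1% after 10% TCA fixation), read 560 nm, parallel cultures.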

[5] = read-out: Human Leukocyte Antigen - DR isotype (HLADR), HLA-DRA (gene 3122); experiment: BSK_3C_HLADR: BioMAP Diversity Plus: 3C Assay for Human Leukocyte Antigen - DR isotype (HLADR) Biomarker Activity (AID 2283019); conditions: primary human endothelial cells (HUVEC); actives raise or lower the signal
Method in brief: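 Endothelial cells from human umbilical vein are treated with test chemical; after 24 h, HLA-DR levels are measured by ELISA. Data are fitted in both directions using DMSO as the baseline.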

[6] = read-out: Interleukin-8 (IL8), CXCL8 (gene 3576); experiment: BSK_3C_IL8: BioMAP Diversity Plus: 3C Assay for Interleukin-8 (IL8) Biomarker Activity (AID 2283020); conditions: primary human endothelial cells (HUVEC); actives raise or lower the signal
Method in brief: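 HUVEC, 3C stimulation; 24 h compound exposure; IL-8 read by ELISA; gain or loss of signal fitted relative to DMSO control.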

[7] = read-out: Monokine induced gamma interferon (MIG), CXCL9 (gene 4283); experiment: BSK_3C_MIG: BioMAP Diversity Plus: 3C Assay for Monokine induced gamma interferon (MIG) Biomarker Activity (AID 2283021); conditions: primary human endothelial cells (HUVEC); actives raise or lower the signal;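 on AC50: MIG protein level measured by immunoassay in the treated endothelial cultures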
Method in brief: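 HUVEC, 3C system; 24 h chemical exposure; MIG by ELISA; bidirectional fit vs DMSO baseline.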

[8] = target: human Vitamin D Receptor (VDR), VDR (gene 7421) (UniProt P11473); experiment: ATG_VDR_TRANS: Attagene TRANS-FACTORIAL HepG2 Assay for human Vitamin D Receptor (VDR) (AID 2283022; active means hit-call score of the fitted dose curve at least 0.9, where 1 is the maximum)
Method in brief: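 Fluorescence of labelled reporter cDNA fragments, resolved by capillary electrophoresis, gives mRNA induction after 24 h treatment of HepG2 cells carrying transfected Gal4-fusion reporter units. Activity is fitted in the positive direction with DMSO as baseline.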

[9] = BSK_3C_SRB: Viability Assessment in the BioMAP Diversity Plus: 3C Assay (AID 2283023); conditions: primary human endothelial cells (HUVEC);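 further: cells read 24 h after compound dosing; fitted both ways against DMSO so a hit may be signal rise or drop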
Method in brief: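 Cells were dosed with chemical, cultured 24 h, fixed with 10% TCA, stained with 0.1% SRB and read at 560 nm. Human umbilical vein endothelium was used; DMSO served as negative control and baseline.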

[10] = read-out: Matrix Metallopeptidase 1 (MMP1), MMP1 (gene 4312); experiment: BSK_BE3C_MMP1: BioMAP Diversity Plus: BE3C Assay for Matrix Metallopeptidase 1 (MMP1) Biomarker Activity (AID 2283024); conditions: primary human bronchial epithelial cells; actives raise or lower the signal
Method in brief: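 ELISA read-out of MMP1 in human lung bronchial epithelial primary cultures, 24 h post-dose; bidirectional curve fit vs DMSO baseline, gain or loss of signal scored.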

[11] = BSK_3C_Vis: BioMAP Diversity Plus: 3C Assay for Morphology Visualization (AID 2283025); conditions: primary human endothelial cells (HUVEC);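 further: fitted both ways so gain or loss versus DMSO counts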;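 on AC50: light microscopy image of cell morphology used as background control; cells imaged 24 h after dosing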
Method in brief: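 HUVEC, 3C system; light microscopy of morphology at 24 h post-dose. Bidirectional fit vs DMSO baseline. Secondary readout, background-control function.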

[12] = read-out: Pselectin, SELP (gene 6403); experiment: BSK_4H_Pselectin: BioMAP Diversity Plus: 4H Assay for Pselectin Biomarker Activity (AID 2283026); conditions: primary human endothelial cells (HUVEC); actives raise or lower the signal
Method in brief: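 HUVEC, 24 h chemical exposure; P-selectin read by ELISA. Bidirectional curve fit vs DMSO baseline; gain or loss of signal scored.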

[13] = BSK_4H_SRB: Viability Assessment in the BioMAP Diversity Plus: 4H Assay (AID 2283027); conditions: primary human endothelial cells (HUVEC);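 further: cells exposed to compound for 24 h before staining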;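 on AC50: curves fitted both ways versus DMSO so AC50 may be loss or gain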
Method in brief: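 Cytotoxicity readout: sulforhodamine B (0.1%) staining of total protein after 10% TCA fixation, measured at 560 nm in human umbilical vein endothelium at 24 h. DMSO set the baseline; fitting was bidirectional.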

[14] = BSK_BE3C_SRB: Viability Assessment in the BioMAP Diversity Plus: BE3C Assay (AID 2283028); conditions: primary human bronchial epithelial cells;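 on AC50: fitted both ways so AC50 may mark signal gain or loss versus DMSO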
Method in brief: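 Overt cytotoxicity was assessed as total protein in confluent human primary bronchial epithelial cultures 24 h after chemical addition, using 0.1% sulforhodamine B staining read at 560 nm.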

[15] = read-out: Urokinase-type plasminogen activator receptor (uPAR), PLAUR (gene 5329); experiment: BSK_4H_uPAR: BioMAP Diversity Plus: 4H Assay for Urokinase-type plasminogen activator receptor (uPAR) Biomarker Activity (AID 2283030); conditions: primary human endothelial cells (HUVEC); actives raise or lower the signal
Method in brief: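 Chemicals are dosed onto human vascular endothelial primary cells (umbilical vein). After 24 h, uPAR is read by ELISA. Gain or loss of signal is fitted relative to DMSO.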

[16] = read-out: Vascular endothelial growth factor receptor 2 (Homo sapiens) (UniProt P35968); experiment: BSK_4H_VEGFRII: BioMAP Diversity Plus: 4H Assay for Vascular endothelial growth factor receptor 2 (VEGFR2) Biomarker Activity (AID 2283031); conditions: primary human endothelial cells (HUVEC); actives raise or lower the signal;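 on AC50: cell-surface VEGFR2 protein level quantified by ELISA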
Method in brief: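 VEGFRII levels on human vascular endothelial primary cells were determined by ELISA at 24 hours post-dosing, with gain- or loss-of-signal fitted against DMSO controls.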

[17] = read-out: Thrombomodulin, THBD (gene 7056); experiment: BSK_3C_Thrombomodulin: BioMAP Diversity Plus: 3C Assay for Thrombomodulin Biomarker Activity (AID 2283029); conditions: primary human endothelial cells (HUVEC); actives raise or lower the signal
Method in brief: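 HUVEC, 3C conditions; compound 24 h; thrombomodulin by ELISA; bidirectional curve fit vs DMSO baseline; parallel SRB total-protein staining for cytotoxicity.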

[18] = target: human Thyroid Receptor alpha (THRa1), THRA (gene 7067) (UniProt P10827); experiment: ATG_THRa1_TRANS: Attagene TRANS-FACTORIAL HepG2 Assay for human Thyroid Receptor alpha (THRa1) (AID 2283014; active means hit-call score of the fitted dose curve at least 0.9, where 1 is the maximum)
Method in brief: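 First, HepG2 cells receive multiple GAL4-UAS reporter units and the chimeric receptor. They are then dosed for 24 h, after which RNA is reverse-transcribed, amplified, labelled, HpaI-cut and sized by capillary electrophoresis; gain relative to DMSO is scored.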

[19] = target: human Retinoid X Receptor beta (RXRb), RXRB (gene 6257) (UniProt P28702); experiment: ATG_RXRb_TRANS: Attagene TRANS-FACTORIAL HepG2 Assay for human Retinoid X Receptor beta (RXRb) (AID 2283013; active means hit-call score of the fitted dose curve at least 0.9, where 1 is the maximum)
Method in brief: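 Read-out: reporter mRNA induction via RT-PCR plus capillary electrophoresis fluorescence, analysed as signal increase relative to DMSO. Cells were human HepG2, transiently transfected with GAL4-UAS reporter constructs and chimeric receptor-Gal4 fusions, dosed for 24 h.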

Measured: AC50

Sequence of E-selectin (Homo sapiens) (P16581 whole entry, looked up): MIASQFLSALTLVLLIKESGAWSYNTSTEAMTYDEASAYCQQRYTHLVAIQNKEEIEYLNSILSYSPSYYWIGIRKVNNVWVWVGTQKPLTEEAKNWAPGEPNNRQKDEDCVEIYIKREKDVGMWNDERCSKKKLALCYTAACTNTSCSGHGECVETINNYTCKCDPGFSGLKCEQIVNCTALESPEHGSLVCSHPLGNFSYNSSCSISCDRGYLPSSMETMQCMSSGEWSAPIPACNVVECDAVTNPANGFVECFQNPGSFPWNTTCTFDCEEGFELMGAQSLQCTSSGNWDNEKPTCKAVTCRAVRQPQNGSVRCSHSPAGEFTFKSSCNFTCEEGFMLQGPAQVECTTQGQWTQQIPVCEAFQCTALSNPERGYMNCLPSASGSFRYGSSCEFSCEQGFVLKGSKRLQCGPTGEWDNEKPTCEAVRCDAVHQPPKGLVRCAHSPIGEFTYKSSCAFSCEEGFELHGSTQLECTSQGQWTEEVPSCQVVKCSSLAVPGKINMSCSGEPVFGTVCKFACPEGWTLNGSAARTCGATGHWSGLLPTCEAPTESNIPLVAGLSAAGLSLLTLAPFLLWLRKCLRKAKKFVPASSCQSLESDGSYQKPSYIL
Sequence of human Thyroid Receptor alpha (THRa1), THRA (gene 7067) (P10827 whole entry, looked up, the tested form may be a part): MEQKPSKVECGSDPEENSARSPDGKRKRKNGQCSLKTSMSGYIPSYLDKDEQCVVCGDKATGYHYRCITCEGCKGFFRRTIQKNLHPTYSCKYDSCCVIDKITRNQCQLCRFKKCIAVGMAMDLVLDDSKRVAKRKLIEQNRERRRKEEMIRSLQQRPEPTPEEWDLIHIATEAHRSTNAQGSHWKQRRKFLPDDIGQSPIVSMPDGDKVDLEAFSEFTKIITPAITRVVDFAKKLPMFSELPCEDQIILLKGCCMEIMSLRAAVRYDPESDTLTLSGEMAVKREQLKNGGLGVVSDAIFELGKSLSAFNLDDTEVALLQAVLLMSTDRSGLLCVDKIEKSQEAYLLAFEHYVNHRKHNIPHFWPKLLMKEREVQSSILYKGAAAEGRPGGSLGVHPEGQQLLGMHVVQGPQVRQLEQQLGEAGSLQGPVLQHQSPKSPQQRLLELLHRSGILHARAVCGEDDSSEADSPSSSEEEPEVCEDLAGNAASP
Sequence of human Vitamin D Receptor (VDR), VDR (gene 7421) (P11473 whole entry, looked up, the tested form may be a part): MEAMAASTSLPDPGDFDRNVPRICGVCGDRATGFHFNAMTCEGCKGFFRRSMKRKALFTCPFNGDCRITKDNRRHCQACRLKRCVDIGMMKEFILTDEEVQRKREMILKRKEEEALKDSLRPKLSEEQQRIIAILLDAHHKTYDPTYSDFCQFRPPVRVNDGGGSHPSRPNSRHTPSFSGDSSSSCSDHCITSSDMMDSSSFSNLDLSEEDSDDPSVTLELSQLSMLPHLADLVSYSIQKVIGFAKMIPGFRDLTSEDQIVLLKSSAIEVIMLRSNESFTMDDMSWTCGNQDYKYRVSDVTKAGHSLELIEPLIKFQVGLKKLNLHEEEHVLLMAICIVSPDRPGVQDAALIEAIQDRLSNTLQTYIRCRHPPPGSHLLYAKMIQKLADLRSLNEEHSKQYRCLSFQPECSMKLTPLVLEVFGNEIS
Sequence of human Retinoid X Receptor beta (RXRb), RXRB (gene 6257) (P28702 whole entry, looked up, the tested form may be a part): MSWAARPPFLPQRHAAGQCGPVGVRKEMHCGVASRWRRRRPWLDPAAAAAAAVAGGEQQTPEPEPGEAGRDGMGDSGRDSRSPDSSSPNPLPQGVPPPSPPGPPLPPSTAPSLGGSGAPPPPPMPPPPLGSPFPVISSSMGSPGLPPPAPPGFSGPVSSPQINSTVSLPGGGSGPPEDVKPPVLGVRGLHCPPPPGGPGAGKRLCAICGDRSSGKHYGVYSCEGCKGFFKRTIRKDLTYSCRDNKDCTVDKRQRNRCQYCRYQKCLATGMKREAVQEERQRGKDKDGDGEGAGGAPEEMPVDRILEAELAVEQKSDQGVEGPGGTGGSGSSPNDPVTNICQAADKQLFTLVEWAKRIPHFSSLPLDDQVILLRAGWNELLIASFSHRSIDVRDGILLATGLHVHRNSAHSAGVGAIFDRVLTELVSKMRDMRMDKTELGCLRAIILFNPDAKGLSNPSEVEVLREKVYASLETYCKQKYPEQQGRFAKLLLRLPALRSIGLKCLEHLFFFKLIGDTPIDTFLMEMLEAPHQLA

CCCCCCCC=O
inactive: [1] | [2] | [3] | [4] | [5] | [6] | [7] | [8] | [9] | [10] | [11] | [12] | [13] | [14] | [15] | [16]

OC[C@@H](O)[C@@H](O)[C@H](O)[C@H](O)CO
inactive: [1] | [2] | [3] | [4] | [5] | [6] | [7] | [9] | [10] | [11] | [12] | [13] | [14] | [17] | [15] | [16]

O=C(O)Cc1ccccc1Nc1c(Cl)cccc1Cl
inactive: [1] | [2] | [3] | [4] | [5] | [6] | [7] | [8] | [9] | [10] | [11] | [12] | [13] | [14] | [17] | [15] | [16]

CC(C)c1ccc(C(=O)N=C(N)N)cc1S(C)(=O)=O
inactive: [18] | [1] | [2] | [3] | [4] | [5] | [6] | [7] | [9] | [10] | [11] | [12] | [13] | [14] | [15] | [16]

O=[N+]([O-])C(CO)(CO)CO
inactive: [18] | [1] | [2] | [3] | [4] | [5] | [6] | [7] | [8] | [9] | [10] | [11] | [12] | [13] | [14] | [17] | [15] | [16]

Oc1ccc2ccccc2c1N=Nc1ccccc1
inactive: [18] | [1] | [2] | [3] | [4] | [5] | [6] | [7] | [9] | [11] | [12] | [13] | [14] | [15] | [16]
active: [10] 3.97 µM

CCCc1cc(=O)[nH]c(=S)[nH]1
inactive: [19] | [1] | [2] | [3] | [4] | [5] | [6] | [7] | [9] | [10] | [11] | [12] | [13] | [14] | [17] | [15] | [16]

CCCCCCCCCCC
inactive: [1] | [2] | [3] | [4] | [5] | [6] | [7] | [9] | [10] | [11] | [12] | [13] | [14] | [15] | [16]

CC1(C)CC(N=C=O)CC(C)(CN=C=O)C1 (stereo not given)
active: [11] 39 µM
inactive: [1] | [2] | [3] | [4] | [5] | [6] | [7] | [9] | [10] | [12] | [13] | [14] | [17] | [15] | [16]

COc1cc(-c2nc(NC(=O)c3cc4cc(C)cc(C)c4n3CC(=O)O)sc2CCC2CCCCC2)c(OC)cc1Cl
active: [1] 5.53 µM | [2] 3.38 µM | [3] 2.91 µM | [4] 5.38 µM | [5] 3.08 µM | [6] 5.83 µM | [7] 5.26 µM | [9] 2.92 µM | [10] 4.37 µM | [11] 4.08 µM | [12] 3.63 µM | [13] 4.62 µM | [14] 3.12 µM | [15] 4.62 µM | [16] 4.37 µM
inactive: [18] | [8]

Cc1nc(-c2ccc3c(c2)CCN(CCC2CCC(NC(=O)/C=C/c4ccc(F)cc4)CC2)CC3)no1 (stereo not given)
active: [5] 5.83 µM | [6] 7.5 µM | [9] 6.26 µM | [11] 6.4 µM | [12] 5.65 µM | [13] 6.89 µM | [17] 9.3 µM
inactive: [1] | [2] | [3] | [4] | [7] | [10] | [14] | [15] | [16]

Cc1cccc(Nc2cc(Cl)nc(SCC(=O)O)n2)c1C
inactive: [1] | [2] | [3] | [4] | [5] | [6] | [7] | [9] | [10] | [11] | [12] | [13] | [14] | [17] | [15] | [16]

COC(=O)c1ccc(O)cc1
inactive: [1] | [2] | [3] | [4] | [5] | [6] | [7] | [8] | [9] | [10] | [11] | [12] | [13] | [14] | [17] | [15] | [16]

COc1ccc(S(=O)(=O)N2C(=O)[C@@](c3ccccc3OC)(N3C[C@H](O)C[C@H]3C(=O)N(C)C)c3cc(Cl)ccc32)c(OC)c1
active: [3] 20 µM | [5] 32.6 µM | [6] 31.5 µM | [9] 27 µM | [11] 39 µM | [13] 29.3 µM | [15] 8.31 µM
inactive: [1] | [2] | [4] | [7] | [8] | [10] | [12] | [14] | [17] | [16]
